Screening results: PubChem BioAssay, several laboratories
V-ATPase pH: regulators of yeast V-ATPase proton pumping, primary screen, pHLuorin cytosolic pH fluorescence; S. cerevisiae; response, % at 10 µM; 350,000 compounds, 0.37% hits; in the data active = response mostly above about 7.3%, no sharp cut-off; inactive = mostly below about 5.4%; also: actives read high
L929 necroptosis: inhibitors of zVAD-triggered necroptosis, primary screen, L929 cells; L929 zVAD necroptosis rescue, ATP luminescence, 24 h; with zVAD 60 µM; viability rescue, % at 10 µM; 220,000 compounds, 0.38% hits;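 active = activation, scaled between plate controls, above about 75%, limit read from the data; inactive = activation under that limit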;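 also: 0% = zVAD with DMSO and 100% = DMSO alone without zVAD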
TNF necrop inh: inhibitors of TNF-alpha triggered necroptosis, primary screen, cell-based, Jurkat FADD-/-, single concentration | AID 463075, 2010 | 220,000 compounds, 0.068% hits | activation (protection from cell death), % at 10 µM | Jurkat FADD-/- TNF necroptosis rescue, ATP luminescence, 24 h; 0 = TNF only, 100 = no-TNF cells;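 active = activation, meaning protection from cell death, of at least 50% relative to plate controls; inactive = activation below 50%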;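 also: necroptosis triggered by 40 ng/mL TNF-alpha added together with compound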
HSV replic up: enhancers of HSV replication in host cells, fold increase, host cell viability. HSV replication augmentation in cells. maximum fold increase. 220,000 compounds, 0.005% hits. AID 1956, 2009; in the data active = maximum fold increase above about 1.5; tested in PC3 cells
Wee1 stabilizer: Wee1 degradation inhibitors, primary screen, cell-based, HeLa, Wee1K328M-luciferase, luminescence. Wee1-like protein kinase (Homo sapiens), P30291. HeLa Luc-Wee1K328M stability; 100% = proteasome inhibitor MG132 effect. reporter increase, % at 5 µM. 220,000 compounds, 1.2% hits;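 active = activation above the mean of all tested compounds plus 3 SD, set per screening run, cut at about 8.8% in these data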;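 also: cells exposed to compound for 20 h before luminescence read; 0% = DMSO alone and 100% = MG132 at 30 µM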
Target sequence (P30291 whole entry K328M): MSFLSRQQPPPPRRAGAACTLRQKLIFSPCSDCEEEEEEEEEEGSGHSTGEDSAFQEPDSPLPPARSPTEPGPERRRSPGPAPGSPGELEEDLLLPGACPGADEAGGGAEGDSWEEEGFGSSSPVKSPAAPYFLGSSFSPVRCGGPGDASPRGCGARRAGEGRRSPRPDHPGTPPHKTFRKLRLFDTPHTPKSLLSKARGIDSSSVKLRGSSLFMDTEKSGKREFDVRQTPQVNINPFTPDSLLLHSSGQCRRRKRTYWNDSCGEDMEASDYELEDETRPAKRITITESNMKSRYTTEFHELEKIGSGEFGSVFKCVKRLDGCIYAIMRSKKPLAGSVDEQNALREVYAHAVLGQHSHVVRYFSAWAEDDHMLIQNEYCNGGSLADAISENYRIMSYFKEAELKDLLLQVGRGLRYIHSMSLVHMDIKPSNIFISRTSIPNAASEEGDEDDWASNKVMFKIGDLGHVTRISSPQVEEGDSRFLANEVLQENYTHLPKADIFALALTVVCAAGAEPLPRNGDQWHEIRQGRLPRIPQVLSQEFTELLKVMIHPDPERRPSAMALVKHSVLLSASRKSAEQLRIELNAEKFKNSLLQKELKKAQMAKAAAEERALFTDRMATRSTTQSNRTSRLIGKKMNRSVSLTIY
Wee1 degr conf: Wee1 degradation inhibitors, confirmation, cell-based, HeLa, Wee1K328M-luciferase, luminescence, triplicate. shares compounds with Wee1 stabilizer. HeLa Luc-Wee1K328M degradation; vehicle 0%, proteasome-blocked wells 100%. activation, % at 5 µM. 1,100 compounds, 4% hits; in the data active = activation above about 8.9%
The depositor's hits bear a star; i = inactive; . = not tested or not shown. The list is not random: actives were taken first. Their share in the collection is about 1.4%.

SMILES | V-ATPase pH | L929 necroptosis | TNF necrop inh | HSV replic up | Wee1 stabilizer | Wee1 degr conf
COC(=O)c1[nH]c(C)c(/C(O)=C2\C(=O)C(=O)N(CCN3CCOCC3)C2c2ccco2)c1C (stereo not drawn) | 0 | 0 | 1 | i | -4 | .
CCCC1(CC)C(=O)NC(=O)N=C1N (stereo not drawn) | 2 | . | . | . | . | .
CCOP(=O)(OCC)/C(C#N)=C(\O)c1ccc(OC)cc1 | -4 | 0 | 2 | i | -3 | .
NC(=O)NC(CC(=O)NNC(=O)c1ccccn1)c1ccccc1Cl (stereo not drawn) | 1 | . | . | . | . | .
COc1ccc(C(=O)NCCCn2ccnc2)cc1[N+](=O)[O-] | -3 | 0 | 0 | i | 18* | -1
Cc1ccc(S(=O)(=O)CCC(=O)OCC(=O)NC(N)=O)cc1 | 0 | -1 | 6 | i | 14* | 0
CCOc1ccc(S(=O)(=O)NCCC(=O)Nc2nnc(C)s2)cc1 | -9 | . | . | . | . | .
COc1ccc(NC(=S)Nc2ccccc2C(F)(F)F)cc1 | -2 | -1 | 0 | i | 17* | 1
CCC(C)[C@H](NC(=O)N1CC(=O)Nc2ccccc21)C(=O)N[C@@H](Cc1c[nH]c2ccccc12)C(=O)O (stereo partly drawn) | 0 | . | . | . | . | .
CN1/C(=C\C(=O)c2cccnc2)Sc2ccccc21 | -3 | 49 | -2 | i | 13* | 5
C/C(CCN1CCCCc2nc(C)c(C)cc21)=N\O[C@H](C)c1cn([C@H](CO)Cc2ccccc2)nn1 | . | -1 | 3 | . | -3 | .
CN1/C(=C\C(=O)Nc2cccc(Cl)c2)C(C)(C)c2ccccc21 | 4 | 1 | -1 | i | 19* | -1
CCN1C(=O)c2cccc3c(NC(=O)c4ccc(S(=O)(=O)N5CCOCC5)cc4)ccc1c23 | 0 | 1 | -6 | i | 1 | .
N#C/C(C(=O)N1CCOCC1)=C1/SC(Cc2ccccc2Cl)C(=O)N1c1ccccc1 (stereo not drawn) | -3 | . | 1 | i | 11* | 0
CC1=C(C)CS(=O)N(S(=O)(=O)c2ccccc2)C1 (stereo not drawn) | -1 | 0 | -7 | i | 11* | -1
CCCC(=O)N1CCN(c2ccc(NC(=O)c3cccs3)cc2Cl)CC1 | 0 | 15 | 6 | i | 16* | -1
CCOCCn1c(CN2CCN(c3ccccc3)CC2)nc2c1c(=O)n(C)c(=O)n2C | 2 | 0 | 0 | i | 11* | -1
CC1CCCCC12NC(=O)N(CC(=O)N1CCN(Cc3ccc(C#N)cc3)CC1)C2=O (stereo not drawn) | 2 | . | . | . | . | .
CS(=O)(=O)Nc1ccc(C(=O)Nc2ccc(S(=O)(=O)N3CCCC3)cc2)cc1 | 0 | 1 | 0 | i | 13* | 1
CCOc1ccccc1NC(=O)Nc1ccc(Br)cn1 | -1 | 4 | -1 | i | 1 | .
C[C@H](O)[C@@H](C(=O)N1CCN(C(=O)OC(C)(C)C)CC1)n1cc(CCCCNC(=O)OC(C)(C)C)nn1 | 0 | 0 | 2 | i | 22* | 0
O=C(NCc1ccco1)/C(=C/c1ccc([N+](=O)[O-])cc1)NC(=O)c1ccco1 | 1 | . | . | . | . | .
COc1ccc(S(=O)(=O)N/N=C(/C)c2ccncc2)cc1OC | -4 | . | . | . | . | .
CCS(=O)(=O)N1CCN(c2ccc([N+](=O)[O-])c(NCC3CCCO3)c2)CC1 (stereo not drawn) | -1 | 1 | 2 | i | 12* | 1
CCn1cnc2cc(NS(=O)(=O)c3ccc(C)cc3)ccc21 | 3 | 0 | 2 | i | -1 | .
SMILES | V-ATPase pH | L929 necroptosis | TNF necrop inh | HSV replic up | Wee1 stabilizer | Wee1 degr conf
O=C(COc1ccccc1[N+](=O)[O-])NNC(=O)Nc1cccc2ccccc12 | -2 | 1 | -2 | i | 16* | 2
Cc1cccc(NC(=O)c2cnc3sccn3c2=O)c1 | 8 | -1 | -1 | . | 24* | -1
CC(C)[C@H](NC(=O)c1ccco1)C(=O)OCC(=O)N1CC(=O)Nc2ccccc21 | -3 | 0 | 0 | i | 14* | -1
CC(C)N(Cc1ccccc1)C(=O)CSc1nccn1C | -1 | 1 | 1 | i | 12* | 0
Cc1nc(NC(=O)CSc2nnc(-c3ccc4c(c3)OCO4)o2)c(Cl)cc1Cl | -2 | 0 | 0 | i | 11* | 5
Cc1ccccc1-n1cc(-c2ccc(Br)cc2)nc1SCC(N)=O | 0 | 0 | 1 | i | 13* | 3
CCN(CC(=O)Nc1ccc(NC(C)=O)cc1)C(=O)CN1C(=O)C2CCCCC2C1=O (stereo not drawn) | -3 | . | . | . | . | .
CCCC(=O)Nc1ccc2c(c1)nc(CN1CCCCC1)n2C | -5 | 0 | 0 | i | 16* | 5
CCOc1cccc(C(=O)Nc2nccs2)c1 | 2 | 2 | 6 | i | 0 | .
O=C(CN1C(=O)NC2(CCCC2)C1=O)OCCOc1ccc(Cl)cc1 | -1 | . | . | . | . | .
CCOC(=O)c1cnn(-c2ccc([N+](=O)[O-])cc2)c1N | 0 | 0 | -1 | i | 4 | .
C/C(=N/NC(=O)CNS(=O)(=O)c1ccc(C)cc1)c1cccc([N+](=O)[O-])c1 | -1 | 0 | 1 | i | -3 | .
O=C(CSc1nc(=O)n(CCCN2CCOCC2)c2c1CCC2)Nc1ccc(F)cc1F | 0 | . | . | . | . | .
c1cnc(N2CCN(c3nc4ccccc4n4cnnc34)CC2)nc1 | -2 | 2 | -3 | i | -2 | .
Cc1ccnc(N/N=C/c2ccccc2)n1 | 0 | 5 | 4 | i | 17* | 3
Cc1cccc(C(=O)NNC(=O)CCn2nnc3ccccc32)c1 | 1 | 1 | 0 | i | -1 | .
COc1ccc(N2CCN(C(=O)C(NC(=O)c3c(F)cccc3F)C(C)C)CC2)cc1 (stereo not drawn) | -2 | . | . | . | . | .
COc1ccc(C(C)=O)cc1CSCCC#N | 1 | 1 | 0 | i | 14* | 0
CC(C)NC(=O)NC(=O)CSc1nnc(COc2ccccc2Cl)o1 | -6 | 1 | -3 | i | 2 | .
COc1ccc(C2=Nn3c(nnc3-c3cc(C)[nH]n3)SC2)cc1 | 3 | 1 | -11 | i | 6 | .
Cc1cccc(NS(=O)(=O)c2ccc(C)c(C(=O)NCC(c3ccco3)N3CCCCC3)c2)c1 (stereo not drawn) | -2 | . | . | . | . | .
Nc1nc2ccc(C(=O)Nc3ccccc3)cc2s1 | 1 | 1 | -2 | i | 15* | 3
O=[N+]([O-])c1ccc(COc2cccc(CNc3ccc(F)cc3)c2)cc1 | 2 | 0 | 2 | i | 15* | 0
CCCNC(=O)NC1CCCc2ccccc21 (stereo not drawn) | -1 | 1 | 0 | i | 3 | .
O=C1NC(=O)C(Cc2ccccc2)(c2ccccc2)N1 (stereo not drawn) | -3 | . | . | . | . | .
Cc1ccnc(NC(=O)c2cc3ccccc3oc2=O)c1 | -1 | 1 | -1 | i | 13* | 5
COc1ccc(C(C)C)cc1S(=O)(=O)n1ccnc1C | -1 | 0 | -1 | i | 13* | 1
